CHX counter = counter-screen for Shiga toxin inhibitors: cycloheximide protein synthesis inhibition; cell reporter, cycloheximide protein synthesis inhibition counterscreen; max response, %; actives 12% (n = 300,000); in the data active = max response mostly above about 13%, no sharp cut-off; inactive = mostly below about 14%; note: read at 38.3 µM for the half of the compounds with a filed dose; 0% is about no effect
NS1 inh = influenza NS1 inhibition; Potency, µM (series often up to 46.1 µM), for inactives: at the top dose activity, positive = more growth; actives 0.4% (n = 270,000); calls by dose curve; note: potency is the fitted concentration of half-maximal effect; actives are rising curves; nearly all actives have a fitted effect of over 50% in size
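Growth recovery, yeast-based: influenza A NS1 expressed in S. cerevisiae causes slow growth, and suppressors are detected by OD600. The parent strain without NS1 is used as positive control.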
Shiga toxin inh = inhibitors of Shiga toxin in Vero cells. Vero cells, Shiga toxin protein synthesis inhibition reporter. inhibition, % at 38.7 µM. actives 9.2% (n = 290,000). AID 2315; in the data active = inhibition mostly above about 28%, no sharp cut-off; inactive = mostly below about 43%; note: 0% is about no effect
Pf growth 48h = P. falciparum growth inhibition at 48 hours (one generation); P. falciparum luciferase growth in erythrocytes, 48 h; Potency, µM (highest dose often 28.7 µM), for the others: top-dose activity change, negative = inhibition, hits mostly inhibitors; actives 5.9% (n = 310,000); note: potency is the fitted concentration of half-maximal effect; % is set by controls: 0 for no effect and ±100 for the full control effect
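In quantitative HTS format, infected erythrocytes bearing luciferase-reporter parasites were treated for a single generation at 37 C. Luminescence after adding detection reagent served as the growth measure.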
Pf growth 96h = inhibits malaria parasite growth, 96 h. actives 6.9% (n = 320,000). Potency, µM (titrated, usually from 28.7 µM), for the others: at the top dose activity change, negative = inhibition, usual class: inhibitors. P. falciparum luciferase reporter growth, 96 h. AID 504834; note: potency is the fitted concentration of half-maximal effect; % is set by controls: 0 for no effect and ±100 for the full control effect
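Compounds incubated with erythrocytes infected by luciferase-expressing P. falciparum (2% hematocrit, 0.05% parasitemia final) for 96 hours, 37 C in 5% CO2. Growth inhibition scored as decreased luciferase luminescence.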
FBPA Giardia inh = Giardia lamblia aldolase inhibition; purified Giardia FBPA; Potency, µM (doses to about 59.6 µM), for the others: at the highest dose activity, negative = inhibition, hits mostly inhibitors; actives 0.71% (n = 290,000); note: potency is the fitted concentration of half-maximal effect; % is set by controls: 0 for no effect and ±100 for the full control effect; nearly all actives have a fitted effect of over 55% in size
Target sequence (A8B2U2 whole entry, looked up): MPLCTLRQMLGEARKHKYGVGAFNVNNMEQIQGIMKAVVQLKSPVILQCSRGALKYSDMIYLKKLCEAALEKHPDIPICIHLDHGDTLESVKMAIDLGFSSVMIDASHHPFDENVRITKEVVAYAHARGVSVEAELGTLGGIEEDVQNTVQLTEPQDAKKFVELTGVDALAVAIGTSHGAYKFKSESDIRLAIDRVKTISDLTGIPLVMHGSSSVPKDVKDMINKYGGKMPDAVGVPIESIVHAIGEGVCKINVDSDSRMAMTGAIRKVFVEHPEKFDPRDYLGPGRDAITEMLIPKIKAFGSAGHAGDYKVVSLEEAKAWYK
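Giardia FBPA (40 nM reagent) was preincubated 10 min at RT with compound (up to 57.5 uM final), then substrate plus GAPDH/TPI/NAD/arsenate coupling system with diaphorase/resazurin was added; resorufin fluorescence (525/598 nm) was read after 20 min.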
* hit, by the source's call; ? = inconclusive; nt = no result given; + = active, no number; [ ] = dose if it differs, or a comment. Rows were chosen to be rich in hits. Some 21% of all compounds tested hit in one or more screens of this group. Unless noted, calls come from the whole dose curve; as a rule, active = well fitted curve in the direction sought with a large enough effect; inconclusive = small, poorly fitted or top-dose-only effect, or another doubt; inactive = no such curve, though single readings can be large; an effect the other way counts as inactive or inconclusive.

SMILES | CHX counter | NS1 inh | Shiga toxin inh | Pf growth 48h | Pf growth 96h | FBPA Giardia inh
COc1ccc(OC)c(S(=O)(=O)CC(O)COc2ccccc2Cl)c1 (stereo unspecified) | -3 | -18% | -14 | ? | ? | nt
Fc1cccc(Cl)c1CSC1=NCCS1 | 35* | 7% | 62* | 60% | 37% | -12%
CCC(C)(C)NC(=O)CSc1nc(Cc2ccccc2)nc2ccccc12 | 1 | 7% | -3 | ? | ? | 5%
Cc1noc(C)c1-c1cc(N(C)C)ncn1 | nt | nt | nt | nt | nt | -1%
Cc1nn(Cc2c(F)cccc2Cl)c(C)c1NC(=O)C1CC1 | -2 | -3% | 3 | 12% | 0% | -2%
CCOC(=O)N/N=C/c1ccc(F)cc1F | 30* | -8% | 57* | 78% | 105% | 0%
O=[N+]([O-])c1ccc(CSc2nnc(Cc3ccccc3)n2-c2ccc(F)cc2)cc1 | 3 | -12% | -6 | ? | ? | 1%
COc1cccc(/C=N/NC(=O)CNC(=O)c2ccncc2)c1O | -3 | 7% | -3 | 3% | 20% | ?
COc1cc(NC(=O)CN(C)CCOc2ccccc2)c(C)cc1[N+](=O)[O-] | -1 | -4% | -5 | 12µM* | ? | 3%
COc1ccc(-c2cnc(N)nc2-c2ccc(OCc3ccccc3)cc2O)cc1 | -2 | 6% | -6 | ? | 15µM* | -11%
COc1ccc(-n2ncc3c(=O)n(CC(=O)NC(C)C)cnc32)cc1 | 0 | 0% | -11 | 0% | 7.4µM* | 11%
COc1ccc(Cn2c(-c3ccc(C)cc3)c[n+]3ccccc23)cc1 | 10 | -4% | 21 | 0.37µM* | 0.1µM* | 8%
O=C(Nc1ccc(Cl)cn1)C1COc2ccccc2O1 (stereo unspecified) | 29* | 0% | 51* | ? | 2% | 1%
CCc1ccc(N=Nc2ccc(O)c3[nH]cnc23)cc1 | nt | nt | nt | 78% | 2% | nt
CCOc1cnc(-c2c(-c3c(Cl)cccc3Cl)noc2C)o1 | -4 | nt | 4 | -14%[5.75 µM] | ? | -4%
S=C(Nc1ccc(Cl)cc1)NC1CC2CCCC(C1)N2C1CC1 (stereo unspecified) | -5 | 10% | -6 | 10µM* | 10µM* | -16%
CCOc1cc(/C=C2/C(=N)N3C(=NC2=O)SN=C3S(=O)(=O)CC)ccc1OC(=O)c1ccco1 | -2 | 15% | 12 | -4% | 10µM* | nt
O=C(NCCCNC(=O)c1cc(Cl)ccc1Cl)c1ccccn1 | 6 | ? | -13 | -33% | 1% | -2%
COc1ccc(NC(=O)C(c2cc3c(cc2[N+](=O)[O-])OCO3)N(C)c2ccccc2)cc1 (stereo unspecified) | 19* | -5% | 47 | 6% | -36% | -16%
CC(=O)c1ccc(S(=O)(=O)N(CC(=O)NC2CC2)Cc2ccc(F)cc2)cc1 | nt | nt | nt | -8% | 15% | nt
COc1ccc(CCN2C(=O)c3ccccc3NC2c2cc(Cl)c(O)c(OC)c2)cc1 (stereo unspecified) | -2 | 7% | -6 | ? | 5.2µM* | -3%
CC(Sc1ccc(S(=O)(=O)N2CCCC2)cn1)C(N)=O (stereo unspecified) | nt | nt | nt | -5% | -13% | nt
O=C(Cn1cnc2ccccc2c1=O)Nc1ccc2c(c1)OCO2 | 56* | -19% | + | 131% | 132% | 0%
CC12C=C(/C=C/c3ccc(Br)cc3)C(C)(C1)[C@H](c1ccc(Br)cc1)CC2=O (stereo partly specified) | nt | nt | nt | nt | nt | 3%
CC(=O)Nc1cc(-c2ccc(F)cc2)[nH]n1 | 24* | nt | 129 | 87% | -3% | 0%
SMILES | CHX counter | NS1 inh | Shiga toxin inh | Pf growth 48h | Pf growth 96h | FBPA Giardia inh
Cc1cccc(N2CCN(S(=O)(=O)c3ccc(S(=O)(=O)N4CCCC4)cc3)CC2)c1C | -5 | 1% | -5 | nt | -9% | 8%
Cc1nnc(NC(=O)CSc2nccn2-c2ccc(F)cc2)s1 | 44* | nt | 59* | ? | ? | -1%
CCN(c1ccccc1)S(=O)(=O)c1ccc(Cl)c(C(=O)N(CC2CCCO2)C2CCS(=O)(=O)C2)c1 (stereo unspecified) | -2 | nt | -10 | 1.7µM* | ? | 1%
Cn1c(COc2cccc3cccnc23)nnc1SCC(=O)O | -4 | 0% | 2 | 48% | 10µM* | -3%
[N-]=[N+]=NC1CC(CO)OC1n1ccc(=O)[nH]c1=O (stereo unspecified) | 11 | 8% | 10 | 15% | -30% | nt
CSc1ccc(/C=C/C(=O)NC(=O)c2ccccc2O)cc1 | 9.6* | -39% | 20 | ? | 5% | 14%
O=C(Nc1cccc(C(=O)O)c1)/C(=C\c1ccccc1)NC(=O)c1cccc2ccccc12 | 9 | 9% | 28 | 0% | ? | 19%
O=C(CSc1nc2ccsc2c(=O)n1NC(=O)c1ccccc1)NCc1ccco1 | 14 | -5% | 35 | 40% | -9% | 7%
O=C(CCN1CCN(c2ccccc2)CC1)NNC(=O)Cc1ccc(Br)cc1 | nt | nt | nt | -2% | 4% | nt
CCSc1ncc(Cl)c(C(=O)Nc2ccc(S(N)(=O)=O)cc2)n1 | -3 | 4% | -4 | 5% | 9.3µM* | 0%
O=C(NCC1CCCO1)c1ccc(CS(=O)(=O)c2c(Cl)cccc2Cl)o1 (stereo unspecified) | -6 | 1% | -10 | nt | 49% | 0%
CSc1ccccc1C(=O)Nc1nc2ccccc2c(=O)[nH]1 | 32* | -35% | 80* | 121% | 3% | -9%
CN(C(=O)Cn1nc(C(=O)O)c2ccccc2c1=O)C1(C#N)CCCCC1 | nt | nt | nt | 10% | 3% | nt
CSc1ccccc1OCc1cc(C(=O)N(C)Cc2c(C)n[nH]c2C)no1 | 14* | 13% | 11 | -14% | ? | nt
N#Cc1ccc(CN2CC3(CCN(C(=O)c4cc(C(F)(F)F)cc(C(F)(F)F)c4)CC3)C2)cc1 | nt | nt | nt | nt | nt | 3%
Cc1ccc(S(=O)(=O)N/N=C/c2cccc3c2OCCO3)cc1 | 6 | -10% | -7 | 1% | 2.1µM* | -4%
COc1ccc(CCNC(=O)Cn2nnc(-c3ccc(N(C)C)cc3)n2)cc1OC | 16 | 6% | 29 | 24% | 4.1µM* | -4%
COCCCn1[nH]c2c3c(ccc2c1=O)C(=O)c1ccccc1C3=O | 34 | -9% | 51 | 12µM* | nt | ?
COc1ccccc1NC(=O)CCC(=O)Nc1ccccc1OC | -2 | 3%[9.22 µM] | -5 | 6% | -8% | 1%
Cc1ccccc1N(CC(=O)NCCc1ccccc1)C(=O)c1ccc(N2CCCC2)nc1 | -3 | -34% | -21 | 10µM* | ? | 10%
CCN(CC)C1CCS(=O)(=O)C1 (stereo unspecified) | -5 | nt | -8 | 37% | 0.19µM* | -8%
O=C(c1cnccn1)N1CCC2(CC1)CN(c1ccncc1)C2 | nt | nt | nt | nt | nt | -4%
CCOc1ccc(CCNC(=O)c2ccc(=O)[nH]c2)cc1OCC | -2 | 7% | -2 | -3% | 3% | nt
